The source of these data is PubChem BioAssay (NCI).

Assay in all cases: NCI-60 one-dose screen, 48 h (100 = growth as untreated, 0 = no growth, -100 = all killed)
Conditions in all cases: 10 µM unless noted

Test [1] has as its system NCI-H23 lung.
In test [2] the test system is NCI-H226 lung.
The test system of test [3] is NCI-H322M lung.
In test [4] the test system is HOP-62 NSCLC.
Test [5] concerns NCI-H460 lung.
Test [6] has as its system HOP-92 NSCLC.
Test [7] deals with NCI-H522 lung.
In test [8] the test system is A549/ATCC NSCLC.
The subject of test [9] is 786-0 renal.
Test [10] deals with COLO 205 colon.
Test [11] has as its system DU-145 prostate.
For test [12], the system named is K-562 leukemia.
Test [13] deals with MALME-3M melanoma.
Test [14] concerns MDA-MB-231 breast.
For test [15], the system named is RXF 393 renal.
Test [16] deals with SF-268 CNS.
Test [17] relates to SF-295 CNS.
The test system of test [18] is SF-539 CNS.
Test [19] deals with UACC-257 melanoma.
In test [20] the test system is M14 melanoma.

The panel holds about 83,000 compounds, 20% with a hit somewhere; the sample as a whole holds those more often.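 Results are percent growth after 48 hours of single-concentration exposure. 100 means growth as in untreated cells, lower positive values show inhibition; negative values down to -100 show cell death.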 Values without a mark were called inactive. Active and inactive are the calls of the source. The calls were made as follows: active = growth percent below 10; inactive = the rest.

For `C#Cc1nc(/C=C\CCCCCCC(=O)NO)cs1`, the growth in test [1] was -63.5% (active); in [2], 74.2%; in test [3] it was 78.4%; in test [4], 79.7%; in test [5], 55.4%; in test [6] it was -75.3% (active). For the same compound, the growth in test [7] is -59.8% (active); in test [8], 67.6%; in test [9] it was -78.5% (active); in test [10], 84.7%; in [11], 39.2%; in [12], 14.7%. For the same compound, the growth was -19.8% (active) in test [13]; -11.8% (active) in test [14]; -4.23% (active) in [15]; 79.4% in test [16]; 65.3% in [17]; -81.3% (active) in test [18]. Besides, the growth in [19] was 38.2%; in test [20] it was 61.6%.

For the compound `CCN(CC)CCOc1ccc(C(=C(C)c2ccc(OC)cc2)c2ccc(OCCN(CC)CC)cc2)cc1`, the growth in [1] was 57.8%; in [2], 61.2%; in [3], 33.5%; in test [4] it was 4.72% (active); in test [5], 1.96% (active); in test [6], -4.16% (active). The growth in [7] is -4.16% (active); in [8], 12.3%; in test [9], -51.1% (active); in [10] it was -56.5% (active); in [11], 37.8%; in test [12], -12.4% (active). Also, the growth was -92.1% (active) in [13]; -54.3% (active) in [14]; -77.8% (active) in [15]; 6.51% (active) in test [16]; -64.1% (active) in test [17]; -88.2% (active) in test [18]. Also, the growth is -67.2% (active) in test [19] and -70.4% (active) in test [20].

With `C=C(C)[C@@H]1CC[C@]2(COP(=O)(OCC)OCC)CC[C@]3(C)[C@H](CC[C@@H]4[C@@]5(C)CC[C@H](OP(=O)(OCC)OCC)C(C)(C)[C@@H]5CC[C@]43C)[C@@H]12`, the growth was 13.5% in [1]; 28.3% in [2]; 59.6% in test [3]; 63.5% in [4]; 22.3% in [5]; 42.2% in [6]. Also, the growth in [7] was 35.5%; in test [8], 28.4%; in [9], 72.8%; in test [10] it was 44.2%; in [11] it was 69.7%; in test [12], 19.6%. Moreover, the growth in [13] was 50.8%; in [14], 50.7%; in test [15], 45.3%; in test [16] it was 64.6%; in test [17], 14.6%; in test [18], 70.5%. In addition, the growth in test [19] was 46.8%; in [20], 51.6%.

For the compound `CCCCc1nc2c(N)nc3ccccc3c2n1Cc1ccc(OC)cc1`, the growth was 60.5% in test [1]; 73.3% in test [2]; 92.1% in [3]; 77.4% in test [4]; 63.3% in [5]; -3.74% (active) in test [6]. Besides, the growth in test [7] is 68.5%; in [8] it was 65.8%; in test [9], 65.4%; in test [10], 48.4%; in [11], 83.4%; in test [12], 23.2%. The growth in [13] was 87.6%; in test [14], 75.8%; in [15], 58.4%; in test [16], 81.1%; in test [17] it was 56.5%; in test [18], 84.2%. The results for the growth in [19] and in [20] were 72% and 67.3%, respectively.

Consider `C#C[C@]1(O)CC[C@H]2[C@@H]3CC=C4c5sc(Nc6ccc(C)cn6)nc5CC[C@]4(C)[C@H]3CC[C@@]21C`, for which the growth was 1.46% (active) in [1]; 11.5% in test [2]; 25.1% in test [3]; 6.21% (active) in test [4]; 5.32% (active) in test [5]; -1.7% (active) in [6]. Moreover, the growth in [7] is -21.5% (active); in test [8] it was 16.6%; in test [9], -53.2% (active); in test [10], -24.4% (active); in test [11], 27.9%; in [12], -2.56% (active). For the same compound, the growth in [13] is -31.4% (active); in test [14] it was -1.2% (active); in test [15], -78.6% (active); in test [16] it was -7.73% (active); in test [17], -70.2% (active); in test [18], -66.8% (active). Moreover, the growth in test [19] is -42.8% (active); in test [20] it was -48.8% (active).

`CN1CCN(Cc2ccc(/C=N/Nc3ccnc4cc(Cl)ccc34)cc2)CC1`: the growth in test [1] is 89.2%; in [2], 88.4%; in test [3], 87.5%; in test [4], 80.5%; in test [5], 83.1%; in [6] it was 64.3%. In addition, the growth is 101% in [7]; 83.7% in test [8]; 77.7% in test [9]; 93.2% in test [10]; 75.1% in [11]; 4.76% (active) in test [12]. The growth in [13] was 94.5%; in test [14], 71.5%; in test [15], 74.6%; in test [16], 99.8%; in test [17] it was 90%; in test [18] it was 64.7%. For the same compound, the growth in test [19] is 111%; in test [20] it was 96.9%.

Turning to `Cn1c(SCC(=O)c2ccco2)nc2ccccc2c1=O`, the growth was 97.4% in test [1]; 79.5% in [2]; 91.8% in test [3]; 99.7% in test [4]; 101% in test [5]; 90.6% in test [6]. Further, the growth in [7] was 101%; in [8] it was 108%; in test [9], 110%; in [10] it was 118%; in test [11] it was 106%; in [12], 92%. Moreover, the growth in [13] is 98.3%; in test [14], 93.8%; in test [15] it was 124%; in test [16], 102%; in test [17] it was 104%; in [18], 96.6%. The growth in test [19] was 99.7%; in test [20], 97.2%.
